Source: PubChem BioAssay (NCI)
Compounds without any hit were thinned out: in the full panel of roughly 83,000, 20% have a hit.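 Single-concentration screen, 48 h exposure, 96-well plates. Endpoint: percent growth. Below 10 = active.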 Values without a mark were called inactive. The source made the active and inactive calls.

Tests used:
Test in all cases: NCI-60 one-dose screen, 48 h (100 = growth as untreated, 0 = no growth, -100 = all killed)
Settings in all cases: 10 µM unless noted
NCI-H23 lung = tested on: NCI-H23 lung
NCI-H226 lung = tested on: NCI-H226 lung
NCI-H322M lung = tested on: NCI-H322M lung
HOP-62 NSCLC = tested on: HOP-62 NSCLC
NCI-H460 lung = tested on: NCI-H460 lung
HOP-92 NSCLC = tested on: HOP-92 NSCLC
NCI-H522 lung = tested on: NCI-H522 lung
A549/ATCC NSCLC = tested on: A549/ATCC NSCLC
786-0 renal = tested on: 786-0 renal
COLO 205 colon = tested on: COLO 205 colon
DU-145 prostate = tested on: DU-145 prostate
K-562 leukemia = tested on: K-562 leukemia
MALME-3M melanoma = tested on: MALME-3M melanoma
MDA-MB-231 breast = tested on: MDA-MB-231 breast
RXF 393 renal = tested on: RXF 393 renal
SF-268 CNS = tested on: SF-268 CNS
SF-295 CNS = tested on: SF-295 CNS
SF-539 CNS = tested on: SF-539 CNS
UACC-257 melanoma = tested on: UACC-257 melanoma
M14 melanoma = tested on: M14 melanoma

SMILES	growth (NCI-H23 lung) [%]	growth (NCI-H226 lung)	growth (NCI-H322M lung) [%]	growth (HOP-62 NSCLC) [%]	growth (NCI-H460 lung)	growth (HOP-92 NSCLC)	growth (NCI-H522 lung) [%]	growth (A549/ATCC NSCLC) [%]	growth (786-0 renal)	growth (COLO 205 colon)	growth (DU-145 prostate)	growth (K-562 leukemia)	growth (MALME-3M melanoma)	growth (MDA-MB-231 breast) [%]	growth (RXF 393 renal)	growth (SF-268 CNS) [%]	growth (SF-295 CNS)	growth (SF-539 CNS)	growth (UACC-257 melanoma) [%]	growth (M14 melanoma)
COc1cc(C(=O)/C=C/c2ccc(N3CCN(C)CC3)cc2)cc(OC)c1OC	90	101%	89.7	91.4	100%	98.5%	77.7	101	106%	91.3%	104%	2.23% (active)	86.3%	92	107%	97.9	95.2%	96.7%	99.3	94.8%
CCCCCCCCn1ccc2cc(NC(=O)Cn3cc(CN4CCN(CC)CC4)nn3)ccc21	105	98.3%	78.3	89.8	13.8%	54.7%	86.9	64	57.9%	-70.2% (active)	90.6%	3.41% (active)	-11.1% (active)	45.8	67.7%	76.7	13.7%	82.7%	79.4	-64.3% (active)
CC(=O)c1cc(-c2ccccc2N)n(-c2ccc3c(c2)OCO3)c1C	43.4	-0.426% (active)	31.6	30.6	2.71% (active)	38.8%	18.4	19.5	23.9%	-18.6% (active)	9.47% (active)	5.63% (active)	48.7%	21.3	39.7%	31.5	-10% (active)	-0.915% (active)	76.6	10%
CC1(C)C2CC=C(/C=N/NC(=O)C3CCC(=O)N3)C1C2 (stereo not given)	97.7	106%	107	110	102%	99.5%	99.9	104	101%	114%	113%	99.4%	105%	122	121%	101	97.4%	100%	102	107%
O=C(Nc1cccnc1Nc1ccc(Cl)cc1)c1cn(Cc2ccc(F)cc2)nn1	99.4	94.2%	98.5	112	107%	102%	91.1	103	86.9%	124%	106%	108%	117%	83.9	98.7%	103	96.6%	94.5%	105	101%
CCOC(=O)c1c(-c2ccccc2)n2c(=O)cc(C)c3c(O)c(O)cc1c32	66.2	84.6%	50.3	39.4	20.3%	47%	66.2	43.1	62.7%	86.9%	76.9%	53.4%	64.7%	76.3	76.3%	52.2	59.9%	75.7%	69.7	66.2%
C[C@@H]1O[C@@H](O[C@@H]2C[C@H](c3ccc4c(c3O)C(=O)C3=C(C4=O)[C@@]4(O)C(=O)C[C@](C)(O)C[C@@]4(O)C=C3)O[C@H](C)[C@H]2O)C[C@H](O)[C@@H]1O	93.2	101%	108	107	98.5%	120%	82.8	94.7	101%	96.9%	104%	91.3%	90.7%	102	106%	91.1	108%	101%	101	98.4%
Cc1ccc(C)c(-n2c(-c3ccc(Br)cc3)csc2=NC(=O)c2ccccc2F)c1	54.7	82.5%	92.8	95.8	40.3%	67.6%	168	71.4	71.1%	92.9%	102%	23.9%	73.9%	84.1	81.8%	99.6	73%	89%	57	81.3%
Cc1c(Cl)cccc1C(=O)Nc1nc2c(s1)CN(C(=O)Nc1cccc(C(F)(F)F)c1)CC2	21.5	39.3%	46.6	37.2	7.19% (active)	38.3%	15.1	22.5	29.1%	7.09% (active)	16.8%	11.2%	44.5%	32.3	-7.27% (active)	35.2	26%	-26.9% (active)	55.7	18.2%
CC1(C)CC2=C3C=C[C@@H]4[C@@]5(C)CC[C@H](O)C(C)(C)[C@@H]5CC[C@@]4(C)[C@]3(C)CC[C@@]2(C(=O)O)CC1=O	41.2	32.3%	55.1	50.9	63.2%	-5.32% (active)	51.2	39.2	21.1%	67%	84.1%	57.5%	15.9%	40.4	21.8%	35.4	47.3%	60%	20.9	30.3%
COc1cccc(OC)c1Oc1c(-c2nc3ccccc3s2)c(C)nn1-c1ccccc1	74.4	79.9%	65.6	70.4	78.8%	62.2%	68.3	67.4	91.4%	98.4%	79.4%	61%	81.7%	76.4	67.9%	77.1	69.4%	92%	92.4	72.3%
O=C(Nc1ccccc1)c1sc(-c2ccccc2)cc1O	83.3	94.9%	96.9	112	92.5%	77%	85.3	111	101%	113%	106%	82.6%	84.8%	105	105%	98.1	95.3%	90.8%	128	96.2%
O=C(CCCCl)NNc1nccc(Nc2ccc(S(=O)(=O)Nc3ccncc3)cc2)n1	99.3	104%	102	94.6	109%	98.5%	99.7	96.6	95.2%	111%	103%	111%	108%	116	117%	95.9	96.7%	102%	96.3	97.7%
Cc1ccc(C)n1/C=C/n1c(C)ccc1C	94.7	99%	103	114	110%	75%	83.8	95.5	107%	96.9%	113%	117%	117%	99.2	102%	143	76.9%	100%	119	110%
Nc1ncnc2c1c(-c1ccc(Oc3ccccc3)cc1)nn2CC1SSCC1O (stereo not given)	49	23.4%	34.8	56.9	28%	6.06% (active)	37.8	42.3	63.8%	35.2%	49%	11.2%	-34.8% (active)	47	17.7%	48.8	73%	41.2%	46.6	-73.5% (active)
Cc1cc(C)cc(Nc2ccc([N+](=O)[O-])c(NCCN3CCOCC3)n2)c1	30.3	22.6%	44.1	35.3	8.31% (active)	67.7%	13.3	23.7	8.13% (active)	-45.9% (active)	-1.87% (active)	7.21% (active)	60.5%	31.2	58.4%	25.1	15.7%	-11.3% (active)	76.1	1.99% (active)
